Experimental data from PubChem BioAssay (NCI).
This is part of a sample that, as a whole, favours compounds with a hit. Of some 79,000 tested, about 15% had one in any assay. Values without a mark were called inactive. Calls of active or inactive are those of the source. Rule as the data show it: active = growth inhibition above about 70%; inactive = the rest.

Columns and labels:
[1] = NCI Yeast Anticancer Drug Screen. Data for the rad50 strain (AID 155);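 also: 0% = growth of vehicle-only cultures of the same strain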; settings: S. cerevisiae rad50 strain growth inhibition; at 50.0 µM; active compounds read high
Outline: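 Growth of the mutant yeast was measured after compound exposure and referenced to vehicle-treated cultures.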

[2] = NCI Yeast Anticancer Drug Screen. Data for the mec2-1 strain (AID 157); settings: S. cerevisiae mec2-1 strain, at 50.0 µM, active compounds read high
Outline: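 Test agents were screened against the mec2-1 yeast strain, with defined DNA repair or cell cycle alteration. Growth was scored as inhibition against vehicle-only controls.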

[3] = NCI Yeast Anticancer Drug Screen. Data for the sgs1 mgt1 strain (AID 161);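 also: 0% = growth of cultures given vehicle only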; settings: S. cerevisiae sgs1 mgt1 strain, at 50.0 µM, active compounds read high
Outline: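 Test agents were incubated with a DNA-repair-mutant yeast strain. Growth was then read and compared against vehicle-treated controls.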

[4] = NCI Yeast Anticancer Drug Screen. Data for the cln2 rad14 strain (AID 165);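 also: 0% = growth equal to vehicle treated cultures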; settings: S. cerevisiae cln2 rad14 strain, at 50.0 µM, active compounds read high
Outline: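 Growth of compound-exposed yeast (cln2 rad14 genotype) measured and expressed as inhibition relative to vehicle.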

[5] = NCI Yeast Anticancer Drug Screen. Data for the bub3 strain (AID 167); settings: S. cerevisiae bub3 mutant strain, at 50.0 µM, active compounds read high
Outline: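 Whole-cell yeast assay. The mutant strain was incubated with compounds, and growth inhibition was determined by comparison with vehicle-treated cells.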

[6] = NCI Yeast Anticancer Drug Screen. Data for the mlh1 rad18 strain (AID 175); settings: S. cerevisiae mlh1 rad18 strain growth inhibition; at 50.0 µM; active compounds read high
Outline: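 In this whole-cell yeast screen, a strain with altered DNA damage repair is challenged with compound, and its growth is measured against matched vehicle-treated controls.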

Structure (SMILES)	growth inhibition [1]	growth inhibition [2]	growth inhibition [3]	growth inhibition [4]	growth inhibition [5]	growth inhibition [6]
COc1cc(OC)c(NC(=O)CC2SC(N)=NC2=O)cc1Cl (stereo not drawn)	9.75%	6.85%	20.2%	11%	25.4%	20.6%
CS(=O)(=O)N/N=C1/C=C2C/C(=N\NS(C)(=O)=O)C=C2C1	27.6%	-0.7%	47.5%	30.2%	-1.2%	43.7%
NC(=O)c1cc(Cl)c(N)c(Cl)c1	8.2%	-7.65%	-11.6%	-5.25%	-12.4%	-11.8%
O=C(N/N=C/c1ccc(Cl)cc1Cl)c1cccc2ccccc12	8.2%	-6.3%	-15%	-5.6%	11.6%	3.1%
O=C(O)CCCC1(CCCC(=O)O)OCCO1	9.6%	-4.45%	-22.9%	-60.5%	-13.8%	-2.8%
CC1=C(C)CP(=O)(c2ccccc2)C1	16.6%	-5.2%	-0.7%	-8.65%	-3.9%	-35.4%
CCOC(=N)c1cn(C2OC(CO)C(O)C2O)c2nc[nH]c(=O)c12 (stereo not drawn)	3.35%	-5.25%	11.2%	23.4%	16.2%	0.4%
N#C/C(=C\c1ccco1)c1ccc([N+](=O)[O-])cc1	16.2%	15.1%	25.6%	-0.25%	42.3%	14.3%
CC(Oc1ccccc1)C(=O)Nc1ccc(F)cc1 (stereo not drawn)	-1%	9.5%	17.8%	-11.1%	35.9%	17.6%
O=C1CSC(=S)N1c1cccc(F)c1	32.1%	-10.6%	2.1%	-27.2%	-18.1%	3.65%
CCCCOC(=O)C(C)C(=O)CCC(C)CC (stereo not drawn)	4.55%	2.6%	-1.1%	-7.05%	8.2%	3.85%
C#C/C=C/CC1OC(C(Br)CC)CC(Br)C2CC1O2 (stereo not drawn)	20.6%	16.8%	36.4%	24.4%	32%	-18.2%
CC1(C)C(O)C(C)(C)C1O (stereo not drawn)	17.1%	-17.6%	7.8%	6.95%	11.2%	10.2%
O=C(O)C1CCC2SC(F)(F)C(F)(F)C2C1 (stereo not drawn)	-4.05%	12.2%	2.65%	12.5%	8.55%	11.6%
CC(=O)c1c(O)ccc2c(C)cc(=O)oc12	37.5%	18.8%	7.4%	3.1%	26.9%	15.8%
O=S(=O)([O-])c1ccc(N=Cc2ccccc2[O-])cc1.O=S(=O)([O-])c1ccc(N=Cc2ccccc2[O-])cc1.[Co+2]	16.6%	2.25%	-15.2%	23.4%	9.25%	-9.65%
CC(C)NC(=O)OCc1c(COC(=O)NC(C)C)n(C)c2c1ccc1ccccc12	89.8% (active)	84.8% (active)	83.8% (active)	84.5% (active)	87.5% (active)	85.5% (active)
O=[N+]([O-])c1ccc(S(=O)c2ccc([N+](=O)[O-])cc2)cc1	24.8%	11.6%	5.5%	-11.1%	-1.75%	-4.75%
COc1cc(C)c(N)cc1N	-2.7%	-16.9%	11.3%	-14%	-1%	15.7%

Structure (SMILES)	growth inhibition [1]	growth inhibition [2]	growth inhibition [3]	growth inhibition [4]	growth inhibition [5]	growth inhibition [6]
O=C(c1ccccc1)C1C(c2ccccc2)SC(c2ccccc2)CC1(O)c1ccccc1 (stereo not drawn)	24.1%	1.8%	11.5%	16.9%	-3.45%	13.3%
NCCCn1[nH]c(=O)c2ncccc2c1=O	-60.1%	-28.8%	-11.7%	-91.5%	-21.6%	-18.7%
COC(=O)C(C(Br)C(=O)c1ccccc1)C(c1ccccc1)[N+](=O)[O-] (stereo not drawn)	68.7%	85.3% (active)	54.1%	2.3%	85.9% (active)	94.5% (active)
CCCCCCCCCCc1c2nc(c(CCCCCCCCCC)c3ccc([nH]3)c(CCCCCCCCCC)c3ccc([nH]3)c(CCCCCCCCCC)c3nc1C=C3)C=C2	-18.1%	-11.9%	-5.95%	23.4%	6%	-63.7%
NC(CO)C(=O)NCCS(=O)(=O)O (stereo not drawn)	-10.7%	9.6%	-3.7%	22.1%	-7.05%	-6.95%
CCCCCCCCCCCCCCCCCCCOc1ccc(OCCCCCCCCCCCC)cc1	35%	-7.15%	25.9%	-40.1%	-1.35%	-15.9%
O=C(/C(=N/O)c1ccc(Cl)cc1)c1ccccc1	99.5% (active)	99.5% (active)	99.4% (active)	99% (active)	99.3% (active)	99.6% (active)
O=C1NC(=O)C(c2ccc(Br)c3ccccc23)=C1O	9.2%	-4.75%	3.05%	-44.5%	-5.25%	-6.25%
O=C(O)c1cc(O)[nH]c(=O)c1	-12%	-105%	-22.6%	-48.5%	-26%	-16.2%
CSc1n[nH]c(NC(=O)c2ccccc2Cl)n1	-0.9%	0.45%	1.5%	-33.2%	-3.1%	7.95%
CNc1cc(S(=O)(=O)O)ccc1C	1.45%	-4.45%	-2.6%	3.9%	10.6%	-5.05%
CC(=O)NCCO	-12.7%	-22.8%	-12.7%	-19.4%	3.9%	7.25%
CC/C(=C(\CC)c1ccc(OC2C=CCCC2)cc1)c1ccc(OC2C=CCCC2)cc1 (stereo not drawn)	28.3%	-4.7%	7%	-2.55%	-13.8%	-0.1%
CCOC(=O)C(NC(=O)c1cccc(Cl)c1)(Nc1ccc(S(=O)(=O)Nc2cc(C)on2)cc1)C(F)(F)F (stereo not drawn)	67.2%	69.3%	82.3% (active)	84.7% (active)	79.2% (active)	91% (active)
CCC(O)C(C)CO (stereo not drawn)	11.8%	5.05%	19.3%	-72.8%	7.8%	-46.9%
CC1(C)OC[C@@H](O)[C@H](C#N)CO1	17.6%	27.6%	3.75%	19.6%	-0.95%	-18.1%
COc1ccc(/C=C(/C#N)C(N)=O)c(OC)c1	1.85%	-15.8%	-34.1%	-34.9%	-31.8%	2.55%
N#CC1=C(c2ccccc2)NNC(c2ccc(Cl)cc2)CC1=O (stereo not drawn)	-18.1%	-1.45%	2.4%	6.8%	-22.6%	36.5%
COc1cc2nc3n(c(=O)c2cc1OC)CCCCC3	10.4%	14.6%	3.75%	-13.2%	28%	-19.8%
